# Source: ChEMBL document CHEMBL3433997, “St. Jude Leishmania screening dataset” (2016)
# Target: Solute carrier family 2, facilitated glucose transporter member 1 (Homo sapiens) (UniProt P11166)
# Test: ST_JUDE_LEISH: Cytotoxicity at 2uM final concentration against transgenic Leishmania Mexicana promastigotes LmGLUT1 that are glucose transport deficient and complemented with the human glucose transporter GLUT1. Activity is measured by DNA content using SYBR green in vitro
# Assay type: functional
# Chain of Solute carrier family 2, facilitated glucose transporter member 1 (Homo sapiens) (P11166 whole entry): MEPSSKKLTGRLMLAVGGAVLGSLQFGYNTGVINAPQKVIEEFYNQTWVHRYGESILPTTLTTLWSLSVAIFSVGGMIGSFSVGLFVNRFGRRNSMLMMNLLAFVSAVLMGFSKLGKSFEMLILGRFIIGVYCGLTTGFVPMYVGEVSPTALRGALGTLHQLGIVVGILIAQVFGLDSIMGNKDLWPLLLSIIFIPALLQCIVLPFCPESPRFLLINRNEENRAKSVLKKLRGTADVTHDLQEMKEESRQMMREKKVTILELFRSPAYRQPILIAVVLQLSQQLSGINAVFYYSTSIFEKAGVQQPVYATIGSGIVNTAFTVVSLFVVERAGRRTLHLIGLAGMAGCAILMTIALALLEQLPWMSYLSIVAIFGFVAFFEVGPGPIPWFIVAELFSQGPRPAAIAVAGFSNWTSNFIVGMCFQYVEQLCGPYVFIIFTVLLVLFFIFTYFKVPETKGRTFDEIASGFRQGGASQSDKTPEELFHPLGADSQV
row,SMILES,inhibition
1,Cc1cc(I)ccc1Nc1nc2nonc2nc1Nc1ccc(I)cc1C,9.92%
2,CNC(=O)c1cc(NCCCNCc2ccc(Cl)c(C(F)(F)F)c2)nc2ccccc12,-1.98%
3,CN1CCN(CCCNCc2cccc(Nc3nccc(Nc4ccc(Oc5ccccc5)cc4)n3)c2)CC1,1.12%
4,O=c1cc(NCCCNCc2ccccc2-c2ccccc2)[nH]c2ccccc12,2.76%
5,COc1ccc2nccc([C@@H](O)CN3CCC(NC(=O)c4ccc(Cl)c(Cl)c4)CC3)c2c1,25.5%
6,Cc1cc(NC(=O)Nc2ccc(C#N)cc2)c2ccccc2n1,1.79%
7,Cc1ccc(S(=O)(=O)Nc2ccc(Nc3nccc(Nc4cccc5[nH]ncc45)n3)cc2)cc1,1.77%
8,Cc1c(Cl)cccc1S(=O)(=O)Nc1ccc(CCN2CCC(N)CC2)cc1,-2.63%
9,CN(C)c1ccc(CN2CCCCC(NC(=O)c3cc(-c4ccccc4Cl)cs3)C2)cc1 (stereo not given),2.84%
10,COc1ccc(-c2ccc(NC(=O)c3cccc(Cl)c3)cc2)cc1CN(C)CCN(C)C,15.6%
11,O=C(NCc1cccc(C(F)(F)F)c1)c1ccc(-c2nc3cc(F)c(F)cc3[nH]2)cc1,1.11%
12,COc1nc(-n2ccc(=N)cc2)nc2ccccc12,12.2%
13,NC(=O)c1ccccc1OCC(=O)Nc1cccc(-c2ccc(-c3nc4cc(C(F)(F)F)ccc4[nH]3)cc2)c1,4.44%
14,O=C(NCCCCN1CCC(c2ccc(OC(F)(F)F)cc2)CC1)c1ccc(NC(=O)c2ccc(Cl)cc2)cc1,-1.27%
15,COc1ccc2nccc(N3CCC(NCCNCc4ccc5c(n4)NC(=O)CO5)C3)c2n1 (stereo not given),1.29%
16,CC1CC1C(=O)NC1CCN(CC2(c3ccccc3)CCCCC2)CC1 (stereo not given),0.87%
17,COc1cccc(CN(C(=O)Nc2ccccc2F)[C@H]2C[C@H]3C(=O)Nc4cc(F)ccc4C(=O)N3C2)c1,4.68%
18,COc1ccc2nccc(C(=O)NC3CCC(CCN4CCc5cc(C#N)ccc5C4)CC3)c2c1 (stereo not given),7.23%
19,Cc1ccc(NC(=O)c2c(C)noc2-c2snnc2C)cc1,3.24%
20,Cc1[nH]n(-c2cccc(C(F)(F)F)c2)c(=O)c1-c1ccc(Cl)cc1,3.56%
21,COc1cc(C)nc2ccc(NC(=O)c3cc(C(F)(F)F)cc(C(F)(F)F)c3)cc12,16.3%
22,CCCCNC[C@@H](O)[C@H](Cc1ccccc1)NC(=O)c1cc2c3c(c1)c(CC)cn3CCS(=O)(=O)N2C,2.53%
23,O=C(/C=C/c1ccc(Cl)c(Cl)c1)NCCCCCN1CCC(NC(=O)c2ccc3ccccc3c2)CC1,0.51%
24,COc1cc(NC(=O)Nc2cccc3ccccc23)c(OC)cc1Cl,5.02%
25,CC(C)(C)n1nnnc1C(c1cccnc1)N(Cc1ccccc1)Cc1ccc(Cl)cc1 (stereo not given),2.8%

# Target: Hexose transporter 1 (Plasmodium falciparum) (UniProt O97467)
# Test: ST_JUDE_LEISH: Cytotoxicity at 2uM final concentration against transgenic Leishmania Mexicana promastigotes LmPfHT that are glucose transport deficient and complemented with the Plasmodium falciparum hexose transporter. Activity is measured by DNA content using SYBR green in vitro
# Assay type: functional
row,SMILES,inhibition
1,CCN(CC)CCN(CCN(CC)CC)c1ccc(-c2nc3cc(Cl)c(Cl)cc3[nH]2)cc1,16.3%
2,CC(C)(C)c1ccc(CN2CCCCC(NC(=O)c3cc(-c4cccc(Cl)c4)cs3)C2)cc1 (stereo not given),-0.87%
3,CCc1n[nH]c(C(=O)NC2CCN(CC3(c4ccc(OC)cc4)CCCCC3)CC2)c1C,2.97%
4,COc1ccccc1-c1ccc2nnc(SCC(=O)Nc3ccc4c(c3)OCCO4)n2n1,4.26%
5,CC(=O)Nc1ccc(S(=O)(=O)Nc2c(C)cc(Cc3cnc(N)nc3N)cc2C)cc1,0.02%
6,CNCCCNc1ccnc2cc(Cl)ccc12,4.53%
7,O=C(Nc1cccc(-c2cccc(-c3nc4cc(C(F)(F)F)ccc4[nH]3)c2)c1)c1cccnc1,0.29%
8,C=CCOC(=O)N1CCC(CNCc2ccc(-c3ccc(-c4nc5cc(C(F)(F)F)ccc5[nH]4)cc3)cc2)C1 (stereo not given),-0.38%
9,COc1ccc2nccc(N3C[C@H]4C[C@@H]3CN4CCNCc3ccc4c(n3)NC(=O)CS4)c2n1,0.1%
10,c1cc(CNCCc2ccncc2)cc(-c2csc(-c3nc4ccccc4[nH]3)c2)c1,-1.59%
11,O=C(NC1CCCCC1)N(Cc1ccc(-c2cccc(CNC3CCCC3)c2)cc1)C1CCN(Cc2ccccc2)CC1,7.64%
12,O=C(C=Cc1cccs1)Nc1ccc(-c2nc3ccccc3[nH]2)cc1,0.72%
13,O=S(=O)(Nc1cccc(CCN2CCC(N3CCCCC3)CC2)c1)c1ccc2c(c1)OCCO2,4.23%
14,COc1cc(C(=O)N2CCOC(CCN3CCC(c4ccc(Cl)cc4)CC3)(c3ccc(Cl)c(Cl)c3)C2)cc(OC)c1OC (stereo not given),11.2%
15,CC[C@@]1(O)C(=O)OCc2c1cc1n(c2=O)Cc2c-1nc1cc3c(cc1c2CN1CCN(C)CC1)OCCO3,15%
16,Cc1cc(I)ccc1Nc1nc2nonc2nc1Nc1ccc(I)cc1C,9.02%
17,CNC(=O)c1cc(NCCCNCc2ccc(Cl)c(C(F)(F)F)c2)nc2ccccc12,-1.73%
18,CN1CCN(CCCNCc2cccc(Nc3nccc(Nc4ccc(Oc5ccccc5)cc4)n3)c2)CC1,2.79%
19,O=c1cc(NCCCNCc2ccccc2-c2ccccc2)[nH]c2ccccc12,3.22%
20,COc1ccc2nccc([C@@H](O)CN3CCC(NC(=O)c4ccc(Cl)c(Cl)c4)CC3)c2c1,41.7%

row,SMILES,inhibition
1,Cc1cc(NC(=O)Nc2ccc(C#N)cc2)c2ccccc2n1,4.35%
2,Cc1ccc(S(=O)(=O)Nc2ccc(Nc3nccc(Nc4cccc5[nH]ncc45)n3)cc2)cc1,2.62%
3,Cc1c(Cl)cccc1S(=O)(=O)Nc1ccc(CCN2CCC(N)CC2)cc1,-0.88%
4,CN(C)c1ccc(CN2CCCCC(NC(=O)c3cc(-c4ccccc4Cl)cs3)C2)cc1 (stereo not given),2.86%
5,COc1ccc(-c2ccc(NC(=O)c3cccc(Cl)c3)cc2)cc1CN(C)CCN(C)C,14.4%
6,O=C(NCc1cccc(C(F)(F)F)c1)c1ccc(-c2nc3cc(F)c(F)cc3[nH]2)cc1,-2.13%
7,COc1nc(-n2ccc(=N)cc2)nc2ccccc12,13.4%
8,NC(=O)c1ccccc1OCC(=O)Nc1cccc(-c2ccc(-c3nc4cc(C(F)(F)F)ccc4[nH]3)cc2)c1,3.99%
9,O=C(NCCCCN1CCC(c2ccc(OC(F)(F)F)cc2)CC1)c1ccc(NC(=O)c2ccc(Cl)cc2)cc1,0.81%
10,COc1ccc2nccc(N3CCC(NCCNCc4ccc5c(n4)NC(=O)CO5)C3)c2n1 (stereo not given),1.28%
11,CC1CC1C(=O)NC1CCN(CC2(c3ccccc3)CCCCC2)CC1 (stereo not given),1.18%
12,COc1cccc(CN(C(=O)Nc2ccccc2F)[C@H]2C[C@H]3C(=O)Nc4cc(F)ccc4C(=O)N3C2)c1,4.97%
13,COc1ccc2nccc(C(=O)NC3CCC(CCN4CCc5cc(C#N)ccc5C4)CC3)c2c1 (stereo not given),5.23%
14,Cc1ccc(NC(=O)c2c(C)noc2-c2snnc2C)cc1,4.05%
15,Cc1[nH]n(-c2cccc(C(F)(F)F)c2)c(=O)c1-c1ccc(Cl)cc1,6.35%
16,COc1cc(C)nc2ccc(NC(=O)c3cc(C(F)(F)F)cc(C(F)(F)F)c3)cc12,12.8%
17,CCCCNC[C@@H](O)[C@H](Cc1ccccc1)NC(=O)c1cc2c3c(c1)c(CC)cn3CCS(=O)(=O)N2C,4.07%
18,O=C(/C=C/c1ccc(Cl)c(Cl)c1)NCCCCCN1CCC(NC(=O)c2ccc3ccccc3c2)CC1,0.83%
19,COc1cc(NC(=O)Nc2cccc3ccccc23)c(OC)cc1Cl,5.78%
20,CC(C)(C)n1nnnc1C(c1cccnc1)N(Cc1ccccc1)Cc1ccc(Cl)cc1 (stereo not given),10.2%
